# Measured values published in PubChem BioAssay (NCI).
# About 83,000 compounds went through this panel and 20% of them were active in at least one assay; those are over-represented in the sample as a whole.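 In brief: 96-well plates, 48 h treatment, single concentration, percent growth endpoint.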 A number with no mark means an inactive call. Calls of active or inactive are those of the source. The calls were made as follows: active = growth percent below 10; inactive = the rest.
# How the values were obtained:
# Assay in all cases: NCI-60 one-dose screen, 48 h (100 = growth as untreated, 0 = no growth, -100 = all killed)
# Details in all cases: 10 µM unless noted
# DU-145 prostate = test system: DU-145 prostate
# K-562 leukemia = test system: K-562 leukemia
# MALME-3M melanoma = test system: MALME-3M melanoma
# MDA-MB-231 breast = test system: MDA-MB-231 breast
# RXF 393 renal = test system: RXF 393 renal
# SF-268 CNS = test system: SF-268 CNS
# SF-295 CNS = test system: SF-295 CNS
# SF-539 CNS = test system: SF-539 CNS
# UACC-257 melanoma = test system: UACC-257 melanoma
# M14 melanoma = test system: M14 melanoma
# HCT-15 colon = test system: HCT-15 colon
# HT29 colon = test system: HT29 colon
# SNB-75 CNS = test system: SNB-75 CNS
# SNB-19 CNS = test system: SNB-19 CNS
# U251 CNS = test system: U251 CNS
# PC-3 prostate = test system: PC-3 prostate
# SK-MEL-5 melanoma = test system: SK-MEL-5 melanoma
# UACC-62 melanoma = test system: UACC-62 melanoma
# LOX IMVI melanoma = test system: LOX IMVI melanoma
# SK-MEL-28 melanoma = test system: SK-MEL-28 melanoma
Structure (SMILES),growth (DU-145 prostate),growth (K-562 leukemia),growth (MALME-3M melanoma),growth (MDA-MB-231 breast),growth (RXF 393 renal),growth (SF-268 CNS),growth (SF-295 CNS),growth (SF-539 CNS),growth (UACC-257 melanoma),growth (M14 melanoma),growth (HCT-15 colon),growth (HT29 colon),growth (SNB-75 CNS),growth (SNB-19 CNS),growth (U251 CNS),growth (PC-3 prostate),growth (SK-MEL-5 melanoma),growth (UACC-62 melanoma),growth (LOX IMVI melanoma),growth (SK-MEL-28 melanoma)
CCN(CC)c1ccc(C2CC(c3cc(OC)c(OC)c(OC)c3)=NN2)cc1 (stereo not given),-36.1% (active),5.52% (active),108%,31.7%,-20.9% (active),28.1%,33.9%,-43.1% (active),30.8%,5.55% (active),36.1%,-3.21% (active),18.7%,14%,33%,26.3%,-26.4% (active),48.5%,40.5%,64.8%
C=CCn1c(SCC(=O)Nc2ccc(/C(C)=N\O)cc2)nnc1-c1cc(-c2ccc(OC)cc2)nc2ccccc12,60.6%,19.1%,66.4%,33.7%,42.2%,51.5%,19.8%,20.2%,44.1%,36.3%,36.3%,42%,57.4%,44.5%,29.8%,29.9%,36.4%,37.7%,-65.4% (active),61.7%
O=C(N/N=C/c1ccccc1O)c1ccccc1O,38.7%,37.8%,47.9%,56.7%,54%,36.6%,42.1%,34.5%,5.06% (active),36.5%,30.1%,72.9%,78.3%,51.7%,36.2%,39.6%,10.6%,24%,12.8%,46.9%
O=C(Nc1cccc([N+](=O)[O-])c1)Nc1cccc([N+](=O)[O-])c1,42.2%,15.3%,66.9%,88.1%,99.4%,82.6%,34.6%,74.9%,68.1%,44.6%,24.6%,40.9%,107%,52%,50.8%,12.7%,55%,29.9%,51.3%,60.3%
Cc1c(Cl)ccc2c(C(=O)Cl)cc(-c3ccccc3)nc12,101%,97.1%,104%,97%,110%,102%,94.7%,100%,87.9%,98.1%,101%,116%,97.4%,98.6%,96.6%,96%,96.5%,92.7%,94.9%,103%
O=C(Nc1ccc(-n2cc(-c3ccncc3)c(-c3ccc(O)c(Cl)c3)n2)cc1)Nc1cccc(Cl)c1Cl,66.4%,39.6%,67.4%,27%,-8.38% (active),82%,37.6%,18.5%,90.7%,46.9%,43.1%,1.45% (active),72.5%,71.9%,39.7%,29%,31.2%,89.5%,52.8%,60.3%
NCC(=O)NS(=O)(=O)OC[C@H]1O[C@@H](n2cnc3c(N)ncnc32)[C@H](O)[C@@H]1O,-31.7% (active),7.38% (active),-2.82% (active),2.61% (active),-36.6% (active),3.78% (active),-33.7% (active),-9.36% (active),27.4%,-23.1% (active),11.4%,6% (active),-6.72% (active),-6.06% (active),-39.3% (active),9.66% (active),-0.341% (active),30.7%,-45.6% (active),8.36% (active)
O=C(Nc1ccc(-n2ccc3c(NC(=O)c4ccccc4)nccc32)cc1)Nc1ccc(Cl)c(Cl)c1,-32.6% (active),-27.3% (active),-46.9% (active),-65.2% (active),-93.9% (active),1.8% (active),-67% (active),-58.6% (active),-69% (active),-69.8% (active),-50.8% (active),-42.8% (active),-7.26% (active),-40.2% (active),-79.6% (active),23.9%,-97.9% (active),-46.4% (active),-72.4% (active),18.2%
COc1cc(-c2nc(SCC(=O)Nc3ccc(C(C)=O)cc3)[nH]c(=O)c2C#N)cc(OC)c1OC,14.1%,0.453% (active),69.5%,19.7%,24.6%,26.9%,3.4% (active),-22.9% (active),53.7%,5.17% (active),40.2%,6.82% (active),38.3%,58.2%,16%,18%,15.2%,36%,18.5%,57.8%
O=C(Nc1ccc(-n2ccc3c(NC(=O)c4ccccc4)ncnc32)cc1)Nc1cccc(Cl)c1Cl,1.29% (active),12.5%,2.21% (active),-9.33% (active),-76.1% (active),-26.8% (active),-47.9% (active),-10.4% (active),12.2%,-6.74% (active),9.38% (active),-40.2% (active),3.19% (active),-3.36% (active),-80% (active),-57.5% (active),14.9%,33.4%,-23.9% (active),-24.2% (active)
COc1ccc(C2=NN(C(=O)COc3ccc(Cl)cc3)C(O)(c3cc(F)c(Cl)cc3Cl)C2)cc1 (stereo not given),105%,82.4%,85.8%,105%,94.1%,102%,80.6%,89.3%,98.6%,85.2%,98.6%,99.4%,88.2%,94.7%,104%,75%,114%,111%,83.8%,103%
COc1cc([C@@H]2c3cc4c(cc3C(OC3O[C@@H]5COC(C)O[C@H]5[C@H](O)[C@H]3O)C3COC(=O)[C@@H]32)OCO4)cc(OC)c1O (stereo not given in full),15.9%,30.5%,40.2%,78.3%,28.9%,23.9%,-10.4% (active),-5.44% (active),51.2%,4.19% (active),73.1%,64.5%,31.2%,27.4%,13.5%,63.3%,17.4%,33.7%,12%,61.4%
CC1(C)CC(=O)C2=C(C1)OC1=C(C(=O)CC(C)(C)C1)C2c1ccc(OCc2cn(-c3ccc(F)cc3F)nn2)cc1,92.2%,73.8%,89.6%,91.8%,107%,84.9%,95.5%,99.8%,83.3%,87.3%,105%,96.9%,104%,99.9%,91.7%,77.7%,58.4%,58.6%,97.7%,103%
COc1ccc(-c2nn(-c3cccc(Cl)c3)cc2-c2cc(-c3ccc(Br)cc3)[nH]c(=O)c2C#N)cc1,56.5%,81.8%,69.1%,60.8%,75.3%,89.1%,99.1%,81%,93.4%,81.4%,71.1%,108%,-37.1% (active),90.6%,90%,86%,91%,88%,69.6%,99.6%
O=C(Nc1cccc(-n2ccc3c(NC(=O)c4ccccc4)nccc32)c1)Nc1cc(C(F)(F)F)cc(C(F)(F)F)c1,1.14% (active),4.23% (active),26.2%,-10.5% (active),-19.4% (active),22.1%,-19.2% (active),-19.3% (active),25.2%,-43.8% (active),5.94% (active),-16.3% (active),38.7%,20.5%,0.587% (active),11.1%,-82.1% (active),11.6%,22.5%,35.4%
CS(=O)(=O)Nc1cccc(-c2ccc3ncnc(Nc4ccc(F)c(Cl)c4)c3c2)c1,28.4%,11.2%,31%,-2.84% (active),23.7%,38.9%,3.13% (active),25.9%,49.4%,10.5%,1% (active),1.71% (active),32.8%,47.4%,18.2%,12.3%,21.4%,28.2%,-35.4% (active),44.9%
